Data on 37 molecules can be found in PubChem BioAssay (EPA / NIEHS).

Molecules are shown by their SMILES. Results filed as inconclusive are left out. Calls of active or inactive are those of the source. Rule for the calls: active = hit-call score of the fitted dose curve at least 0.9, where 1 is the maximum; inconclusive = response in the unintended direction; inactive = score below 0.9.

The target in this experiment is Hepatocyte nuclear factor 4-alpha (Homo sapiens) (UniProt P41235). Briefly: ATG_HNF4a_TRANS: Attagene TRANS-FACTORIAL HepG2 Assay for human Hepatocyte Nuclear Factor 4 alpha (HNF4a) (AID 2282982). Particulars: HepG2 HNF4a transactivation reporter, mRNA readout. As for the experimental part: ATG_TRANS is a cell-based, multiplexed-readout assay that uses HepG2, a human liver cell line, with measurements taken at 24 hours after chemical dosing in a 24-well plate.ATG_HNF4a_TRANS is one of 30 assay component(s) measured or calculated from the ATG_TRANS assay. It is designed to make measurements of mRNA induction, a form of inducible reporter, as detected with fluorescence intensity signals by Reverse transcription polymerase chain reaction (RT-PCR) and Capillary electrophoresis technology.Data from the assay component ATG_HNF4a_TRANS was analyzed into 1 assay endpoint. This assay endpoint, ATG_HNF4a_TRANS, was analyzed in the positive analysis fitting direction relative to DMSO as the negative control and baseline of activity. Using a type of inducible reporter, measures of mRNA for gain-of-signal activity can be used to understand the reporter gene at the transcription factor-level as they relate to the gene HNF4A. Furthermore, this assay endpoint can be referred to as a primary readout, because this assay has produced multiple assay endpoints where this one serves a reporter gene function. To generalize the intended target to other relatable targets, this assay endpoint is annotated to the nuclear receptor intended target family, where the subfamily is orphan.
Hepatocyte nuclear factor 4-alpha (Homo sapiens), sequence (P41235 whole entry, looked up): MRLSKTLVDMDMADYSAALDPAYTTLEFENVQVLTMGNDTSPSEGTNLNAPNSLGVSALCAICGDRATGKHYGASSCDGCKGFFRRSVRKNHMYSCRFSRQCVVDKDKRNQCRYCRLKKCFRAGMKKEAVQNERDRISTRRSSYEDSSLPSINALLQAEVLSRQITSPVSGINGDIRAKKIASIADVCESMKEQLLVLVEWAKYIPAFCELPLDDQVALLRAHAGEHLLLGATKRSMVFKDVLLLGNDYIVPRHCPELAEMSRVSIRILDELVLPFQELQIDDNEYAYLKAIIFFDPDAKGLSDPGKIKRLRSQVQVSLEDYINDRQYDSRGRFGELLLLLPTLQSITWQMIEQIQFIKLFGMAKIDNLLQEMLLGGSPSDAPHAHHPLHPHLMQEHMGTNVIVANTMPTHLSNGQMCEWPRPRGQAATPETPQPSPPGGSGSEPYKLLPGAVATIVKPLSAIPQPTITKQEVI
Human liver HepG2 cells are transiently transfected with multiple reporter transcription units (MRTUs) in 6-well plates using FuGene 6 reagent (Roche; 3 ml FuGene/1 mg DNA). The MRTU constructs are regulated by a cis-regulating element (promoter). […] A major difference between the CIS and TRANS system is that in CIS activities of endogenous TFs are measured, whereas the TRANS assay evaluates changes in activities of exogenous, chimeric NR-Gal4 proteins. […] At the end of 24 hour incubation, total RNA was isolated using TriZol reagent (Invitrogen). The isolated RNA is then reverse-transcribed using oligo(dT) primer and Mo-MLV reverse transcriptase (Invitrogen) with DNAse I (Ambion) treatment for 30 min. The one-tenth of the produced cDNA was amplified by PCR using Taq DNA polymerase (Invitrogen) and two reporter sequence-specific primers. The PCR products were fluorescently labeled by primer extension with 6-arboxyfluorescein (6-FAM) 5'-labeled reporter sequence-specific primer (2 min at 95 C, 20 s at 68 C and 10 min at 72 C) and these products were digested with 5U of HpaI (New England Biolabs) for 2h at 37 C. The fragments were purified using Qiaquick PCR columns (Qiagen), analyzed on an ABI 3130xL genetic analyzer (Applied Biosystems) with peak positions identified by using a set of X-rhodamine (ROX)-labeled MapMarker1000 molecular weight standards (BioVentures). The raw capillary electrophoresis data was processed using Attagraph software (Attagene).
For the molecule `CCCCCCCCCCO`, the molecule was called inactive.
Take `Cc1ccc(C)c(O)c1C`: the molecule was called inactive.
Consider `O=C(OCCCCCOC(=O)c1ccccc1)c1ccccc1`, for which the call was inactive.
The value for `Cc1cc(=O)[nH]c(=S)[nH]1` was “inactive”.
As for `CCCCOC(=O)CCCCCCCCC(=O)OCCCC`, the molecule was called inactive.
As for `CCCc1cc(=O)[nH]c(=S)[nH]1`, the call was inactive.
`Cc1ccc(N(C)C)cc1`: the result was inactive.
Turning to `CCCCCC(=O)O`, the result was inactive.
Consider `NS(=O)(=O)c1cc2c(cc1Cl)NCNS2(=O)=O`, for which the call was inactive.
In the case of `CCCCCCCCCCCCCCCC`, the outcome was inactive.
As for `Nc1nc(N)c2nc(CNc3ccc(C(=O)N[C@@H](CCC(=O)O)C(=O)O)cc3)cnc2n1`, the molecule was called inactive.
As for `Nc1ccc(S(=O)(=O)c2ccc(N)cc2)cc1`, the outcome was inactive.
For `Oc1ccc2c(c1)OC[C@@H](N1CCC(O)(c3ccc(F)cc3)CC1)[C@H]2O`, the molecule was called inactive.
As to `CCCCCCCCCCC`, the result was inactive.
`CCCCCCOCCO`: the outcome was inactive.
In the case of `COc1cc(S(=O)(=O)O)c(C)cc1N=Nc1c(O)ccc2cc(S(=O)(=O)O)ccc12`, the result was inactive.
In the case of `CC(=O)Oc1ccccc1C(=O)O`, the molecule was classed as inactive.
Regarding `CCCCCCCCCCCC(=O)OC`, the result was inactive.
Then `c1cc(-c2ccncc2)ccn1`, with “inactive”; and `Nc1ccccc1N`, with “inactive”; and `CC1(C)NC(=O)NC1=O`, with “inactive”.
As to `COc1cc(-c2nc(NC(=O)c3cc4cc(C)cc(C)c4n3CC(=O)O)sc2CCC2CCCCC2)c(OC)cc1Cl`, the call was inactive.
As to `CN[C@H]1CC[C@@H](c2ccc(Cl)c(Cl)c2)c2ccc(S(N)(=O)=O)cc21`, the outcome was inactive.
`CCCCCCCCCCCCCO`: the call was inactive.
The value for `Clc1cc(Cl)c(Cl)cc1Cl` was “inactive”.
Consider `CCOc1ccc2c(c1)C(C)=CC(C)(C)N2`, for which the molecule was classed as inactive.
For `CCCCCCCC=O`, the result was inactive.
As to `CNCc1cc(F)ccc1Oc1ccc(Cl)c(Cl)c1`, the molecule was classed as inactive.
Then `O=C(O)CCCCC(=O)O`, with “inactive”; and `CCCCN(CCCC)CCCC`, with “inactive”; and `CCCCCCC(=O)OCC`, with “inactive”.
Take `COc1cc(/C=C/C(=O)CC(=O)/C=C/c2ccc(O)c(OC)c2)ccc1O`: the molecule was called inactive.
As for `Cc1c(C(=O)O)c(O)cc2c1C(=O)c1c(O)c([C@@H]3O[C@H](CO)[C@@H](O)[C@H](O)[C@H]3O)c(O)c(O)c1C2=O`, the outcome was inactive.
Consider `Cc1cc(NC(=O)C(=O)O)cc(C)c1Oc1ccc(O)c2c1CCC2`, for which the outcome was inactive.
As for `Cc1ccc(C(C)C)c(O)c1`, the molecule was classed as inactive.
With `Cc1ccc(Cl)cc1`, the molecule was classed as inactive.
`Oc1ccc2ccccc2c1N=Nc1ccccc1`: the result was inactive.
